# Compounds with a hit are over-represented: about 11% of the library has one in this group of screens.
# IMPase Li cell = cell-permeable IMPase inhibitors with lithium potentiation; Potency, µM (doses to about 59.4 µM), for inactives: top-dose activity, negative = IMPase inhibition, usual class: inhibitors; AID 1457; CHO-M1 cells, IP1 TR-FRET (IP-One), carbachol + lithium; 210,000 tested, 0.35% active; active = well fitted curve in the direction sought with a large enough effect; inconclusive = small, poorly fitted or top-dose-only effect, or another doubt; inactive = no such curve, though single readings can be large; an effect the other way counts as inactive or inconclusive;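 note: IP1 builds up when IMPase is blocked and the TR-FRET signal falls; potency is the fitted concentration of half-maximal effect; plate controls were basal vehicle for no effect and high inhibitor control for full effect; nearly all actives have a fitted effect of over 50% in size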
#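 CHO cells stably expressing M1 receptor (2000/well, cultured 16–30 h) treated 30 min at 37C with compound plus low lithium. Cytosolic IP1 by TR-FRET (665/620 ratio and 620 channel) after 10 min lysis; AC50 by Hill fit.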
# 12-hLO inh = inhibitors of human 12-lipoxygenase (ALOX12) | purified 12-hLO, xylenol orange hydroperoxide absorbance | Potency, µM (top dose mostly 57.1 µM), without a hit: at the highest dose activity change, negative = inhibition, usual class: inhibitors | 150,000 tested, 0.12% active; active = well fitted curve in the direction sought with a large enough effect; inconclusive = small, poorly fitted or top-dose-only effect, or another doubt; inactive = no such curve, though single readings can be large; an effect the other way counts as inactive or inconclusive; note: potency is the fitted concentration of half-maximal effect; nearly all actives have a fitted effect of over 55% in size
#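 Hydroperoxide formation by human 12-lipoxygenase from 40 uM arachidonic acid was followed colorimetrically via ferric-xylenol orange complex, using the 573/405 nm absorbance ratio. Enzyme concentration was 150 nM, with 30 min reaction at room temperature.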
# ALDH1A1 inh = ALDH1A1 (human) enzyme inhibition; P00352; Purified ALDH1A1, NADH fluorescence, propionaldehyde substrate; 220,000 tested, 7.3% active; AID 1030; Potency, µM (doses to about 75.3 µM), inactives show at the highest dose activity, negative = inhibition, usual class: inhibitors;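 note: potency is the fitted concentration of half-maximal effect; plate controls were no enzyme wells and a reference inhibitor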
# HPGD inh = HPGD (human) dehydrogenase inhibition. P15428. purified HPGD, NADH fluorescence kinetic, PGE2 substrate. Potency, µM, for the others: at the top dose activity change, negative = inhibition, hits mostly inhibitors. 150,000 tested, 4.3% active; note: potency is the fitted concentration of half-maximal effect
# Target sequence (P15428 whole entry, looked up): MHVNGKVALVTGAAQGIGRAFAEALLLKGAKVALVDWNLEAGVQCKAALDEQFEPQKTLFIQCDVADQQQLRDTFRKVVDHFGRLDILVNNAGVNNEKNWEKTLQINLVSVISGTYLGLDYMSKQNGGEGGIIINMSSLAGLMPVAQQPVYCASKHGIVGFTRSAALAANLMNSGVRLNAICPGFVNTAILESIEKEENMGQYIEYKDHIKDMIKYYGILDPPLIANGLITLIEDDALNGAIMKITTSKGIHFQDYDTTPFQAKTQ
#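 NADH formation kinetics: reaction with 30 uM PGE2 and 1 mM NAD+ (final), 20 nM enzyme, Tris-HCl pH 8 with Tween 20, after 15 min compound preincubation at room temperature. Fluorescence change, last versus first of five reads.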
# IMPase cell inh = membrane-permeable compound that blocks inositol monophosphatase | P97697 | CHO-M1 cells, IP1 accumulation, HTRF TR-FRET ratio | inhibition (IP1 accumulation), % at 46.1 µM | 120,000 tested, under 10 active; active = well fitted curve in the direction sought with a large enough effect in the signal ratio, not every such curve was filed as active; inconclusive = small, poorly fitted or top-dose-only effect, or a change in a side signal; inactive = no such curve, though single readings can be large or run the other way; the % refers to the signal ratio;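 note: cells stimulated with carbachol in lithium chloride buffer; plate controls were DMSO basal wells for no effect and reference inhibitor wells for full effect; higher means more IMPase inhibition seen as more IP1 and lower FRET ratio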
# Target sequence (P97697 whole entry, looked up): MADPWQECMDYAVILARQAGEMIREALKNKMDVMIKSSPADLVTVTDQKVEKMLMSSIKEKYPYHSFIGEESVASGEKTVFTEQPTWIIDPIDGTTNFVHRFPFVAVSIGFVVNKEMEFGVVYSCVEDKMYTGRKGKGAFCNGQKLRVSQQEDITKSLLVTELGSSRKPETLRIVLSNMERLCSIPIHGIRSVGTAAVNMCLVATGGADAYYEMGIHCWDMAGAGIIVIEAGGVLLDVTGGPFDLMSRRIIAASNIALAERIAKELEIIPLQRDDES
#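 Measured: the HTRF emission ratio (665/620 nm) plus the 620 nm donor channel, each fitted to the Hill equation to give AC50. Cells were CHO-M1 given compounds up to 46 uM and a 30 min carbachol stimulation at 37C.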
# PNC inhibitor = blocks assembly of the perinucleolar compartment | activity change (PNC), negative = inhibition, % at 10 µM | PC3M PTB-GFP, PNC prevalence imaging, 16 h; active compounds read low | 140,000 tested, 3.1% active;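 active = readout at or below -70, meaning at least 70% loss of cells showing the perinucleolar compartment, a nuclear body marking cancer cells; inconclusive = readout between -30 and a set limit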;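 note: plate controls were DMSO wells for no effect and camptothecin positive control wells for full effect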
#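 Read-out is percentage of cells bearing a perinucleolar compartment, from automated 20x imaging of fixed, Hoechst-stained PC3M PTB-GFP cells. Cells were seeded 4 h, then exposed 16 h to compound (23 nl of library stock) in duplicate plates.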
# An asterisk follows results filed as active; u = inconclusive; x = no result shown; [ ] = remark or other dose. Unless noted, calls come from the whole dose curve; as a rule, active = well fitted inhibition curve with a large enough effect (not every such curve was filed as active); inconclusive = small, poorly fitted or top-dose-only effect, or another doubt; inactive = no such curve, though single readings can be large or run the other way. Unless noted, % is set by controls: 0 for no effect and ±100 for the full control effect.
SMILES,IMPase Li cell,12-hLO inh,ALDH1A1 inh,HPGD inh,IMPase cell inh,PNC inhibitor
COc1ccc(-c2c3c([nH]c(=S)c2C#N)CCC3)cc1,7.9µM*,-10%,14µM*,10µM*,u,u
OC[C@@H](O)CNc1ncnc2ccccc12,4%,0%[11.4 µM],13%[13.5 µM],-9%,x,x
OC(CNCC(c1ccco1)N1CCCCC1)c1ccccc1 (stereo not given),26%[38.3 µM],-6%,18µM*,2%,4,-127*
O=C(O)CSC1CC(=O)N(c2cccc(Cl)c2)C1=O (stereo not given),-9%[38.3 µM],0%,10µM*,-3%,0,u
COc1ccc(CNC(=O)CN2CCN(S(=O)(=O)c3cccs3)CC2)cc1OC,9%,x,11µM*,x,x,x
Cc1nc2cnc(N3CCNCC3)nc2n(CCC#N)c1=O,7%,1%,u,u,x,x
CCOc1ccccc1OCC(=O)Nc1ccc(S(=O)(=O)Nc2ncccn2)cc1,1%,6%,-2%,-16%,15,56
COc1ccc(/C=C2\N=C3CCCCCN3C2=O)cc1,9%,x,u,x,x,x
CC12CCC(c3c(C(=O)Nc4nccs4)nn(-c4ccccc4)c31)C2(C)C (stereo not given),18%[38.3 µM],-5%,4µM*,-21%,-4,16
COc1cccc(NC(=S)NC2CC(C)(C)NC(C)(C)C2)c1,-2%,-1%,12%,-1%,x,-8
CCCSC1=C(C#N)C(c2ccc(Cl)cc2Cl)CC(=O)N1 (stereo not given),47%[38.3 µM],u,20µM*,32µM*,-4,u
O=C1NC(c2ccccc2)(C(F)(F)F)C(=O)N1Cc1cccnc1 (stereo not given),-1%[38.3 µM],0%,-14%,-19%,3,-85*
CCN(Cc1ccccc1)Cc1c(O)ccc2c(=O)c(-c3ccccc3Cl)coc12,x,x,x,x,-1,x
COC(=O)C12CC3(CCC4C5C(C(OCc6ccccc6)C41)C52)OCCO3 (stereo not given),x,x,11%[13.5 µM],x,x,x
COc1ccc(/C=C2/N=C3CCCCCN3C2=O)cc1OC,7%,-7%,28µM*,-10%,9,-19
CC(C)Sc1nc2sc3c(c2c(=O)n1Cc1ccccc1)CCCC3,x,x,x,x,-5,x
Cc1occc1-c1n[nH]c(=S)n1CC(C)C,13%,0%,4%,-22%,-2,-94*
C=Cc1c(C)/c2[n-]/c1=C\c1[n-]c(c(CC)c1C)/C=c1\[n-]c3c(c1C)C(=O)C(C(=O)[O-])C=3c1[n-]c(c(C)c1CCC(=O)[O-])\C=2.[Cu].[Na+].[Na+] (stereo not given),68%,u,u,25µM*,x,x
CCCNC(=O)OC[C@@H]1O[C@H](CCO/N=C(\C)CCN2CCCCc3nc(C)c(C)cc32)C=C[C@@H]1Oc1ccc(OC)cc1,x,x,-8%[13.5 µM],x,x,x
CCOC(=O)Nc1ccc(C)cc1C,-4%[38.3 µM],-1%,13%,-4%,-3,25
COc1ccc(S(=O)(=O)NCC2CCCN(C(=O)C=C(C)C)C2)cc1 (stereo not given),4%,x,4.5µM*,x,x,x
O=C(NC1CCCCCCC1)C1CCC(CNc2c(N3CCCC3)c(=O)c2=O)CC1 (stereo not given),6%,4%,u,4µM*,-1,-119*
Cc1cc(C)c(S(=O)(=O)Nc2cc(SCC(=O)O)c(O)c3ccccc23)cc1C,1%,-8%,u,1.1µM*,x,u
CCCCCCCCC(=O)Nc1cc(C)ccc1OC,12%,-1%,6%,-13%,3,-100*
O=C(NN1C(=O)/C(=C/C=C/c2ccccc2)SC1=S)c1ccncc1,12%,x,4.5µM*,x,x,x
SMILES,IMPase Li cell,12-hLO inh,ALDH1A1 inh,HPGD inh,IMPase cell inh,PNC inhibitor
CCOc1ccccc1NC(=O)c1cccc(NC(=O)c2ccco2)c1,13%[38.3 µM],0%,2%,-12%,4,-86*
Cc1ccccc1OCc1nc2ccccc2c(=O)n1NC(=O)c1ccco1,2%,-5%,5%,-12%,1,-100*
C=CC[C@@H]1C=C[C@H](O/N=C\[C@@H](C)[C@H](OCc2ccccc2)C(C)C)[C@H](CO)O1,x,x,5%[13.5 µM],x,x,x
CCCCNC(=O)c1ccc2c(SCC(=O)O)c3c(nc2c1)CCCC3,-7%,2%,u,13µM*,x,20
CCN(CC)S(=O)(=O)c1ccc(/C=C/C(=O)Nc2ccc(Br)cc2F)cc1,9%,-2%,u,-10%,x,-16
COC(=O)CSc1n[nH]c(-c2cccnc2)n1,13%[38.3 µM],-3%,12%,-11%,5,32
NC(=O)CC[C@H](NC(=O)c1ccc(F)cc1)C(=O)OCC(=O)Nc1ccc(N2CCOCC2)cc1,11%,0%,11µM*,-6%,x,-11
Cc1ccsc1C1C2=C(CCCC2=O)Nc2ncnn21 (stereo not given),16%[38.3 µM],-1%,u,-23%,1,u
Nc1nc(N)c(CCCCc2ccccc2)c(N)n1,5%,-1%[11.4 µM],17%[13.5 µM],2%,x,x
c1ncc(-c2ccc3c(c2)OCO3)c(NCCc2cnc[nH]2)n1,15%,-1%,u,-23%,x,x
Cc1cccc(C(=O)Nc2cc3c(cc2N2CCCCC2)n(C)c(=O)n3C)c1,x,x,x,x,6,x
Cc1ccc2[nH]c(=O)c(CNC(C)(C)C)cc2c1,-2%[38.3 µM],-6%,u,u,-2,-107*
CC(O)CCC(=O)NNC(=S)Nc1ccccc1 (stereo not given),0%,x,-5%,x,x,x
CCCOC(=O)c1c(NC(=O)C2c3ccccc3Oc3ccccc32)sc2c1CCCC2,x,x,x,x,-3,x
Nc1c(C(=O)Nc2ccc(F)cc2)sc(=S)n1-c1ccccc1F,-6%,x,13µM*,x,x,x
COc1ccc(Nc2oc(COc3ccc(OC)cc3)nc2C#N)cc1,23%,-19%,-2%,u,16,u
Cc1ccc(NC(=O)Cn2cnc3cc([N+](=O)[O-])ccc3c2=O)c(Cl)c1,x,x,2.8µM*,x,x,x
O=C(NNC(=O)c1ccccn1)c1cccc([N+](=O)[O-])c1,5%,x,9%,x,x,x
CCOc1ccc(Cc2nccc3cc(OCC)c(OCC)cc23)cc1OCC,11%,-1%,9%,-15%,1[20.6 µM],x
CCOC(=O)CNCCC(=O)c1ccc(Br)cc1,4%,-2%,0.28µM*,u,x,-2
COCCn1c(=O)c(-c2ccc(OC)cc2)nc2cnc(N3CCNCC3)nc21,7%,-1%,u,u,x,x
O=C(Nc1cc(C(F)(F)F)ccc1Cl)c1cc(-c2cccs2)nc2ccccc12,x,x,x,x,2,x
COc1ccc(Cl)cc1NC(=O)CSc1ncnc2c1oc1ccccc12,-7%,3%,10%,-15%,x,40
CCOC(=O)Cn1c(=O)oc2cc(S(=O)(=O)Nc3cc(Cl)ccc3OC)ccc21,-8%[38.3 µM],-14%,u,-18%,8,-97*
Cc1n[nH]c(=S)n1/N=C/c1ccccc1,-5%,-3%,-6%,u,x,41
C[C@@H](SCc1ccccc1)C(=O)O,-1%,1%[11.4 µM],4%[13.5 µM],-5%,x,x
O=C(CSc1nnc(-c2ccccc2)o1)c1ccc2c(c1)OCCO2,u,-1%,3.2µM*,-7%,7,3

# Bioassay records from PubChem BioAssay.
